# SW480 rerep = inducers of DNA re-replication in SW480 colon cancer cells; AID 624297; Potency, µM (highest dose often 46.1 µM), for inactives: top-dose re-replication activation, hits mostly activators; SW480 DNA re-replication, Hoechst DNA content imaging, 48 h; 1.8% of 340,000 active; also: potency is read from the fitted curve at half-maximal effect; % of control where 0% means no effect; nearly all actives have a fitted effect of over 55% in size
#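 250 cells/well; 23 nL cpd via pin tool; 48 hr, 37 C, 5% CO2; Hoechst 40 min; imager read of total nuclear intensity, ex 405/em 500-530 nm.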
# DRD3 agonist = D3 dopamine receptor (human) agonism | max activation, % | D3R DiscoveRx beta-arrestin cells, luminescence, 90 min | 0.58% of 410,000 active; in the data active = max activation above about 30%; also: 0% is about no effect
# Target sequence (P35462 whole entry, looked up): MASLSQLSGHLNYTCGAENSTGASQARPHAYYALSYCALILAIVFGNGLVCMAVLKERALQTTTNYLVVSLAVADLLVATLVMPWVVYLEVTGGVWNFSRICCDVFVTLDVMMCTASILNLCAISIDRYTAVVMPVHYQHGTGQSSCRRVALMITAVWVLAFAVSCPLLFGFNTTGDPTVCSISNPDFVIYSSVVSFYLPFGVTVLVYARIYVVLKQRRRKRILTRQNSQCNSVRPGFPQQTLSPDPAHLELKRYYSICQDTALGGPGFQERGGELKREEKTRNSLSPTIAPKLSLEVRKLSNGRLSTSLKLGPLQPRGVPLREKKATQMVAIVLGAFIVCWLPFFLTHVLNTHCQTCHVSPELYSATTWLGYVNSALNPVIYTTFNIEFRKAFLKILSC
#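 Cells at 1500/well, incubated overnight, then treated with pinned compounds (dopamine as control) for 90 min at 37 degrees C. DiscoveRx reagent added for 30 - 60 minutes at room temperature; luminescence read.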
# KB-3-1 cytotox = kills parental KB-3-1 adenocarcinoma cells. KB-3-1 viability, CellTiter-Glo ATP luminescence, 72 h. Potency, µM (highest dose often 46.1 µM), hits mostly cytotoxic. 1.4% of 400,000 active. AID 1347075; also: potency is read from the fitted curve at half-maximal effect; % is scaled to controls: 0 for no effect and ±100 for the full control effect; nearly all actives have a fitted effect of over 60% in size
#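 Cells are dispensed, compounds pinned in, plates held at 37 °C for 72 h, then CellTiter-Glo is added and luminescence read after 10 minutes. Cell line: parental KB-3-1 in phenol-red-free DMEM, 10% FBS.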
# D3 antag = antagonists of human D3 dopamine receptor; D3R cells, DiscoveRx beta-arrestin luminescence, antagonist mode; hits give low values; 2.5% of 360,000 active; max response, negative = inhibition, %; P35462; in the data active = max response below about -50%; inconclusive = no clear call, values can overlap the other calls; also: % is scaled to controls: 0 for no effect and ±100 for the full control effect
#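 Cells plated overnight at 1500 cells/well, then exposed to library compounds with dopamine controls for 90 minutes at 37 degrees C. DiscoveRx reagent added for 30–60 minutes at room temperature; luminescence read, quantitative HTS format.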
# KB-V1 MDR tox = kills drug-selected multidrug resistant KB-V1 cells; 3.4% of 400,000 active; Potency, µM (titrated, usually from 46.1 µM), usual class: cytotoxic; KB-V1 MDR cells viability, CellTiter-Glo, 72 h; also: potency is read from the fitted curve at half-maximal effect; % is scaled to controls: 0 for no effect and ±100 for the full control effect; nearly all actives have a fitted effect of over 60% in size
#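 KB-V1, DMEM (no phenol red) + 10% FBS; cpd pin-transferred, titration series; 72 h, 37 degrees C; CellTiter-Glo, luminescence. Data normalized, curve-fit.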
# MCF10A rereplic = inducers of DNA re-replication in MCF 10A breast cells | AID 624296 | MCF 10A DNA re-replication, Hoechst nuclear intensity, 48 h | Potency, µM (series often up to 46.1 µM), inactives show top-dose activity, positive = re-replication, usual class: activators | 2.9% of 350,000 active; also: potency is read from the fitted curve at half-maximal effect; % of control where 0% means no effect; nearly all actives have a fitted effect of over 50% in size
# Starred values were filed as active, the others as inactive; i = inactive; ? = inconclusive; . = no result given; [ ] = remark or other dose. Rows were chosen to be rich in hits. Some 8.9% of all compounds tested hit in one or more screens of this group. Unless noted, calls follow the shape of the dose curve; as a rule, active = well fitted curve in the direction sought with a large enough effect; inconclusive = small, poorly fitted or top-dose-only effect, or another doubt; inactive = no such curve, though single readings can be large; an effect the other way counts as inactive or inconclusive.
SMILES,SW480 rerep,DRD3 agonist,KB-3-1 cytotox,D3 antag,KB-V1 MDR tox,MCF10A rereplic
CC(=O)c1c(C)[nH]c(C(=O)NCCN2CCC(C)CC2)c1C,-5%,-19,i,-51*,i,1%
CN(C)c1nc2c(c(=O)[nH]c(=O)n2C)n1Cc1ccccc1Br,-4%,21,?,-7,21µM*,4%
COc1ccc(OC)c(NC(=O)c2nc(S(=O)(=O)Cc3ccccc3)ncc2Cl)c1,?,-38,4.1µM*,-104*,?,1.6µM*
Cc1ccc(OCCC(=O)OCC(=O)NCCNC(=O)COC(=O)CCOc2ccc(C)cc2)cc1,.,3,i,-61*,i,.
COc1cccc(C(NC(=O)C2CCN(CCCOc3ccccc3)CC2)c2ccccn2)c1 (stereo unspecified),.,-21,i,-89*,i,.
Clc1cccc(CSc2nnc(-c3c[nH]c4ccccc34)o2)c1,-5%,-4,i,3,?,11µM*
O=C(N/N=C/c1ccccc1)c1ccc(CN2C(=O)c3cccc4cccc2c34)cc1,?,-8,i,-13,i,16µM*
CC(=O)c1sc(=S)n(-c2ccccc2)c1C,0%,11,i,-8,i,12%
O=S(=O)(c1ccccc1)c1nc(-c2ccccc2)oc1N1CCCC1,-12%,13,i,7,i,-4%
Cc1cc(/C=C2/NC(=O)N(Cc3ccccc3F)C2=O)c(C)n1-c1ccccn1,0.82µM*,-6,i,-5,?,?
Cc1cc(C)nc(Sc2ncnc3sc4c(c23)CCC4)n1,13µM*,-7,?,1,?,-182%[0.0737 µM]
COc1ccccc1NC(=O)c1oc2ccccc2c1NC(=O)C1CCCCC1,.,-10,i,.,i,.
Cc1ccc2nc(-c3ccccn3)[nH]c2c1,0%,-4,?,-1,18µM*,-15%
Cc1ccc(Cn2nnnc2CN2CCC(c3nc4ccc(Cl)cc4[nH]3)CC2)cc1,12%,-6,18µM*,0,3.3µM*,?
COc1ccc(Nc2nc(C)nc3c2nnn3Cc2ccccc2)cc1OC,-1%,2,i,0,?,13%
CN(N)C(=S)Nc1ccc(F)cc1,-3%,37*,i,-13,i,-1%
NC(=O)CC(NC(=O)Cc1ccc(Br)cc1)c1ccc(N2CCC(Br)CC2)c([N+](=O)[O-])c1 (stereo unspecified),-24%,-24,i,-28,i,?
C=CC[n+]1ccc(/C=C2\C=Cc3cc(C)ccc3N2CC)c2ccccc21,101%,-2,8.2µM*,-22,i,?
Cc1ccc2nc(-c3cccc(Cl)c3)c(Cc3ccccc3)n2c1,.,-1,i,-23,21µM*,.
COc1ccc2c3c(c(=O)oc2c1OCC(=O)O)CCCC3,-9%,4,i,3,i,1%
COCc1cc(C)nc2sc(C(=O)NN)c(-n3cccc3)c12,-1%,1,i,-15,i,-2%
CC(=O)O[C@@]12CO[C@@H]1C[C@H](O)[C@@]1(C)C(=O)[C@H](O)C3=C(C)[C@@H](OC(=O)C(O)[C@@H](NC(=O)OC(C)(C)C)c4ccccc4)C[C@@](O)([C@@H](OC(=O)c4ccccc4)[C@H]21)C3(C)C (stereo partly specified),0.0075µM*,.,.,.,.,?
CCOc1ccc(-c2c(C)nn3c(-c4ccccc4)c(C(=O)NCCOC)cnc23)cc1OCC,.,-16,i,.,i,.
O=C(Nc1ccc(NC(=O)c2ccco2)cc1)c1ccco1,1%,0,i,-10,i,1%
CCC(O)(CCN1CCCCC1)c1ccccc1 (stereo unspecified),-1%,4,i,15,i,-2%
COc1cccc(CN(C)Cc2cc(=O)oc3cc(O)c(Cl)cc23)c1,?,12,?,1,i,21µM*
COc1cccc(CNC(=O)C2Cc3cc(S(=O)(=O)N4CCCCCC4)ccc3N2C(C)=O)c1 (stereo unspecified),.,0,i,.,?,.

# Assay outcomes (PubChem BioAssay)
